{"source": "PubChem BioAssay (NCI)", "note": "The panel holds about 83,000 compounds, 20% with a hit somewhere; the sample as a whole holds those more often.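 Step 1: grow cells in 96-well plates. Step 2: add test compound at a single concentration. Step 3: incubate 48 h. Step 4: record percent growth.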 Values without a mark were called inactive. Calls of active or inactive are those of the source.", "data": [{"tested_on": "MDA-MB-435 melanoma", "assay": "NCI-60 one-dose screen, 48 h (100 = growth as untreated, 0 = no growth, -100 = all killed)", "conditions": "10 µM unless noted", "protocol": "Growth inhibition of the MDA-MB-435 human Melanoma tumor cell line is measured as a screen for anti-cancer activity. Cells are grown in 96 well plates and exposed to the test compound for 48 hours. Compounds are tested at a single concentration, which is 10^-5 M for most compounds. The reported endpoint is percent growth (GI% or GIPRCNT), where numbers from 0 - 100% represent growth inhibition, and numbers from -100% - 0 represent cell death. For example, a value of 40 represents 60% growth inhibition. A value of 0 means no net growth occurred over the course of the experiment. A value of -40 indicates 40% of cells at the beginning of the experiment died by the end of the experiment. A value of -100 means all cells are dead at the end of the experiment.\nNCI-60 Human Tumor Cell Lines Screen was performed using the standard one-dose NCI protocol, which is described in more detail at https://dtp.cancer.gov/discovery_development/nci-60/default.htm.\nCompounds with GIPRCNT values below 10 were considered active. Activity score was based on GIPRCNT using the following formula: […]\nScore is 0 for GIPRCNT values of 100 or above, 50 for GIPRCNT values of 0, and 100 for GIPRCNT values of -100.", "values": [{"smiles": "COc1cc(-c2cc(-c3nc4ccccc4[nH]3)[nH]n2)cc(OC)c1OC", "growth": "19.2%"}, {"smiles": "O=C(NO)c1ccc(Cn2c(=O)n(-c3ccccc3)c(=O)c3ccccc32)cc1", "growth": "-64.2% (active)"}, {"smiles": "COc1cc2c(cc1-c1c(C)noc1C)ncc1nc(C3CCC(F)(F)CC3)n([C@@H](C)COC(F)F)c12", "growth": "36.5%"}, {"smiles": "CC[C@H](CC[C@@H](C)[C@H]1CC[C@H]2[C@@H]3/C(=C/c4cccnc4)C(=O)C4=CC(=O)CC[C@]4(C)[C@H]3CC[C@]12C)C(C)C", "growth": "99.7%"}, {"smiles": "COc1ccc2c(c1)c(-c1nc(-c3c[nH]c4ncccc34)cs1)cn2C", "growth": "69.6%"}, {"smiles": "Cc1ccc(Sc2sc(-c3ccccc3)nc2[P+](c2ccccc2)(c2ccccc2)c2ccccc2)cc1", "growth": "-16.3% (active)"}, {"smiles": "O=C(O)c1cccc2c1-c1ccc(Cl)cc1C2", "growth": "106%"}, {"smiles": "COC(=O)[C@]12CC[C@@H](C)[C@H](C)[C@@H]1C1=CC[C@@H]3[C@@](C)(CC#N)C4=C(C[C@@]3(C)[C@]1(C)CC2)OC[C@]4(C)C=O", "growth": "3.05% (active)"}, {"smiles": "CN(C)CCCC1(c2ccc(F)cc2)OCc2cc(-c3ccc(C(F)(F)F)nc3)ccc21", "note": "(stereo not given)", "growth": "67.9%"}, {"smiles": "COc1ccc(-c2cc(-c3c(C)oc4cc5occc5c(OC)c4c3=O)nc(N)c2C#N)cc1OC", "growth": "17.6%"}, {"smiles": "C=C1C(=O)O[C@H]2[C@H]1CC/C(COC(=O)NCc1c[nH]c3ccccc13)=C\\CC[C@@]1(C)O[C@@H]21", "growth": "46.9%"}, {"smiles": "COc1ccc(CCN2C(=O)C(C)(C)SC2=S)cc1OC", "growth": "99.2%"}, {"smiles": "CCN1CCN(c2nc(C)cc(N(CCCNc3ccnc4cc(Cl)ccc34)Cc3ccco3)n2)CC1", "growth": "4.03% (active)"}, {"smiles": "C=C(C)[C@@H]1CC[C@]2(CN)CC[C@]3(C)[C@H](CC[C@@H]4[C@@](C)(CCCN)[C@H](C(=C)C)CC[C@]43C)[C@@H]12", "growth": "96.2%"}, {"smiles": "C=C(C)[C@@H]1CC[C@]2(C(=O)N3CCCNCC3)CC[C@]3(C)[C@H](CC[C@@H]4[C@@]5(C)CCC(=O)C(C)(C)[C@@H]5CC[C@]43C)[C@@H]12", "growth": "95.5%"}, {"smiles": "O=S(=O)(NCCCNc1cc(-c2cn(-c3ccccc3)nc2-c2cccc(O)c2)ccn1)c1ccc(F)cc1", "growth": "38.9%"}, {"smiles": "C=C(C)[C@@H]1CC[C@]2(/C=N/Nc3ccncc3)CC[C@]3(C)[C@H](CC[C@@H]4[C@@]5(C)CCCNC(C)(C)[C@@H]5CC[C@]43C)[C@@H]12", "growth": "86.7%"}, {"smiles": "CN(C)c1ccc(C(=O)c2ccc(N(C)C)c(N)c2)cc1N", "growth": "-32.1% (active)"}, {"smiles": "Cc1cc2nc3c4cc(O)ccc4n(CCN(C)C)c3nc2cc1C", "growth": "3.8% (active)"}, {"smiles": "C=C(C)[C@@H]1CC[C@]2(C)[C@H](CC=C3[C@@H]4CC(C)(C)CC[C@]4(C(=O)OC)CC[C@]32C)[C@@]1(C)CC/C(N)=N/O", "growth": "80.5%"}, {"smiles": "CC(=O)Nc1cc(F)cc(C(F)(F)F)c1Cl", "growth": "99.3%"}, {"smiles": "COc1cc2nc(Cl)nc(Nc3cccc(C(=O)/C=C/c4ccc(F)cc4)c3)c2cc1OC", "growth": "39.4%"}, {"smiles": "N#CCCCCCn1c2ccccc2c2c3c(c4c5ccccc5n(CCCCCC#N)c4c21)C(=O)N(O)C3=O", "growth": "91.3%"}, {"smiles": "Cc1cc(Nc2ccc(F)cc2)nc(N2CCN(c3ccnc4cc(Cl)ccc34)CC2)n1", "growth": "13.2%"}, {"smiles": "Cc1nn(-c2ccc(Cl)cc2)c(=O)n1CCn1cnc2ccccc21", "growth": "100%"}, {"smiles": "N=C(N)N=Nc1ccc(O)cc1", "growth": "80.4% [100 µM]"}, {"smiles": "CCc1nnc(NC(=O)c2ccoc2COc2ccccc2)s1", "growth": "-26.1% (active)"}, {"smiles": "COc1ccc(NC(=O)c2ccoc2COc2ccccc2)cc1", "growth": "73.6%"}, {"smiles": "NCCn1cc(-c2nc(-c3c[nH]c4ncccc34)cs2)c2cc(F)ccc21", "growth": "81.7%"}, {"smiles": "CC(CNc1nc(Nc2ccc(Cl)c(Cl)c2)nc(C(Cl)(Cl)Cl)n1)N(C)C", "note": "(stereo not given)", "growth": "-47.1% (active)"}, {"smiles": "Cc1cc(N(CCNc2ccnc3cc(Cl)ccc23)Cc2ccco2)nc(Cl)n1", "growth": "30.1%"}, {"smiles": "O=[N+]([O-])c1cc(S(=O)(=O)c2ccc(F)c([N+](=O)[O-])c2)ccc1F", "growth": "103%"}, {"smiles": "Cc1cccc2c1NC(=O)[C@@]21[C@H](C(=O)c2ccccc2)[C@]2(C(=O)Nc3ccccc32)[C@H]2CCCN21", "growth": "61.8% [100 µM]"}, {"smiles": "COC(=O)[C@]12CC[C@@H](C)[C@H](C)[C@@H]1C1=CC[C@@H]3[C@@]4(C)C[C@@H](OC(C)=O)[C@H](OC(C)=O)[C@@](C)(COC(C)=O)[C@@H]4[C@H](O)C[C@@]3(C)[C@]1(C)CC2", "growth": "17.4%"}, {"smiles": "COc1ccc2[nH]c(-c3ccc(Cl)cc3)cc(=O)c2c1", "growth": "94.7%"}, {"smiles": "N=c1c(S(=O)(=O)c2ccccc2)cc2c(=O)n3ccccc3nc2n1C1CCCC1", "growth": "108%"}, {"smiles": "c1ccc2[nH]c(-c3ccc(Nc4nc(N5CCCCC5)nc(N5CCOCC5)n4)cc3)nc2c1", "growth": "-27.3% (active)"}, {"smiles": "CN1CCN(c2nc(-c3csc(-c4cccs4)n3)cc3ccccc23)CC1", "growth": "12.2%"}, {"smiles": "N#CC1=C(N)Oc2c(c(N)nn2-c2ccccc2)C1c1ccc(Cl)cc1", "note": "(stereo not given)", "growth": "105%"}, {"smiles": "Cc1nnc2nc(N)[nH]n2c1=O", "growth": "113%"}]}]}
